Where “and” joins values, the source holds several entries; their conditions need not be identical. Identical values can stand only once. The source holds several records for some structures; these can differ, active in one and inactive in another. Calls of active or inactive are those of the source. Rule for the calls: active = hit-call score of the fitted dose curve at least 0.9, where 1 is the maximum; inactive = score below 0.9.
Key:
[1] = ATG_GLI_CIS: Attagene CIS-FACTORIAL HepG2 Assay for human Zinc Finger Protein GLI1 (AID 2282945); settings: HepG2, Attagene cis-factorial reporter mRNA, GLI element; actives raise or lower the signal
Method in brief: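 Bidirectional curve fits relative to DMSO, using reporter mRNA levels from RT-PCR plus capillary electrophoresis. Cells were HepG2 transiently carrying cis-regulated reporter constructs, harvested 24 h after dosing.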

[2] = target: Bile acid receptor (Homo sapiens) (UniProt Q96RI1); assay: ATG_IR1_CIS: Attagene CIS-FACTORIAL HepG2 Assay for human Nuclear Receptor Subfamily 1 Group H Member 4 (NR1H4), IR1 submotif (AID 2282946); settings: IR1 reporter transcription, actives raise or lower the signal
Method in brief: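 Cells (human HepG2) carry transiently transfected cis-promoter reporter transcription units. Compounds are incubated 24 h, total RNA is reverse-transcribed and amplified, and labelled fragments are resolved by capillary electrophoresis. Curves use DMSO as baseline.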

[3] = ATG_GRE_CIS: Attagene CIS-FACTORIAL HepG2 Assay for human Glucocorticoid Response Elements (GRE) (AID 2282947); settings: HepG2 GRE cis-reporter, Attagene multiplex mRNA; actives raise or lower the signal
Method in brief: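 Assay uses human hepatoma HepG2 cells transfected with cis-promoter reporter units, exposed 24 h. mRNA from reporters detected by RT-PCR plus capillary electrophoresis; DMSO serves as negative control and baseline.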

[4] = ATG_ISRE_CIS: Attagene CIS-FACTORIAL HepG2 Assay for human Interferon Regulatory Factor 1 (IRF1) binding to an Interferon-Stimulated Response Element (ISRE) (AID 2282948); settings: HepG2 ISRE cis-reporter (Attagene), mRNA transcription readout; actives raise or lower the signal
Method in brief: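 HepG2 cells transiently transfected with multiplexed cis-promoter reporter units; after 24 h compound exposure, reporter mRNA quantified by RT-PCR, FAM labelling, HpaI digestion and capillary electrophoresis. Bidirectional fit versus DMSO baseline.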

[5] = ATG_M_32_CIS: Attagene CIS-FACTORIAL HepG2 Assay for M32 Transcription Factor (Internal Marker) (AID 2282949); settings: HepG2 Attagene cis-factorial M32 reporter, mRNA; actives raise or lower the signal;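 note: background control marker of the multiplexed CIS panel rather than a real target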
Method in brief: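 Following 24 h chemical exposure of HepG2 cells transiently expressing cis-promoter reporter constructs, reporter transcript levels were determined by RT-PCR with fluorescent labelling and capillary electrophoresis, then fitted bidirectionally against DMSO.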

[6] = ATG_M_06_CIS: Attagene CIS-FACTORIAL HepG2 Assay for M06 Transcription Factor (Internal Marker) (AID 2282950); settings: HepG2 Attagene CIS-FACTORIAL M06 internal marker reporter; actives raise or lower the signal
Method in brief: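 Measured 24 h post-dosing in transiently transfected HepG2 cells, this internal-marker endpoint reports reporter mRNA via RT-PCR with fluorescent primer extension and capillary electrophoresis. DMSO served as negative control and baseline for bidirectional fitting.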

[7] = target: Hypoxia-inducible factor 1-alpha (Homo sapiens) (UniProt Q16665); assay: ATG_HIF1a_CIS: Attagene CIS-FACTORIAL HepG2 Assay for human Hypoxia Inducible Factor 1 (HIF1A) (AID 2282951); settings: HepG2 Attagene cis-factorial HIF1a reporter transcription; actives raise or lower the signal
Method in brief: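 In this multiplexed cell assay, HepG2 cells bearing transfected cis reporters are dosed for 24 h and reporter mRNA is read by RT-PCR plus capillary electrophoresis; signal increases and decreases are both scored against DMSO.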

[8] = target: Hepatocyte nuclear factor 6 (Homo sapiens) (UniProt Q9UBC0); assay: ATG_HNF6_CIS: Attagene CIS-FACTORIAL HepG2 Assay for human Hepatocyte Nuclear Factor 6 (HNF6) (AID 2282952); settings: HepG2 Attagene cis-factorial HNF6 reporter transcription; actives raise or lower the signal
Method in brief: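 HepG2 cells transiently transfected with cis-element-driven multiple reporter transcription units, dosed 24 h; reporter mRNA quantified by RT-PCR, FAM primer extension, HpaI digestion and capillary electrophoresis; bidirectional fit versus DMSO baseline.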

[9] = target: Heat shock factor protein 1 (Homo sapiens) (UniProt Q00613); assay: ATG_HSE_CIS: Attagene CIS-FACTORIAL HepG2 Assay for human Heat Shock Transcription Factor 1 (HSE) (AID 2282953); settings: HepG2 HSE cis-reporter, Attagene RNA transcription; actives raise or lower the signal
Method in brief: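 Reporter mRNA induction in HepG2 is measured 24 h after dosing, using transiently transfected multiplexed cis-regulated reporter units. Signal comes from capillary electrophoresis of labelled RT-PCR products, with DMSO as negative control.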

[10] = ATG_MRE_CIS: Attagene CIS-FACTORIAL HepG2 Assay for human Metal Responsive Element (MRE) (AID 2282954); settings: HepG2 MRE cis-reporter transcription, Attagene multiplex; actives raise or lower the signal
Method in brief: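 After a 24 h chemical exposure, transiently transfected HepG2 cells yield RNA whose reporter sequences are amplified, FAM-labelled and sized by capillary electrophoresis. Curves are fitted bidirectionally relative to DMSO.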

[11] = ATG_PBREM_CIS: Attagene CIS-FACTORIAL HepG2 Assay for human Phenobarbital-responsive Enhancer Module (PBREM) (AID 2282955); settings: HepG2 PBREM cis-reporter, Attagene multiplexed transcription; actives raise or lower the signal
Method in brief: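 After a 24 h incubation with test chemical, transfected HepG2 cells yield total RNA; reporter-specific RT-PCR products are fluorescently labelled, HpaI-digested and resolved by capillary electrophoresis against ROX size standards.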

[12] = target: Paired box protein Pax-6 (Homo sapiens) (UniProt P26367); assay: ATG_Pax6_CIS: Attagene CIS-FACTORIAL HepG2 Assay for human Paired Box 6 (PAX6) (AID 2282956); settings: HepG2 CIS-FACTORIAL PAX6 reporter transcription, RNA readout; actives raise or lower the signal
Method in brief: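 HepG2 cells transiently transfected with multiplexed cis-promoter reporter units (endogenous TF activity) were dosed for 24 h. Reporter mRNA was quantified by RT-PCR, 6-FAM labeling, HpaI digestion and capillary electrophoresis; bidirectional fitting versus DMSO baseline.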

[13] = ATG_PXRE_CIS: Attagene CIS-FACTORIAL HepG2 Assay for human Pregnane X Receptor Element (PXRE) (AID 2282957); settings: HepG2 Attagene CIS-FACTORIAL PXRE reporter, mRNA; actives raise or lower the signal
Method in brief: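 HepG2 cells transiently transfected with cis-regulated multiple reporter transcription units; endogenous factor activity measured as reporter mRNA 24 h after dosing. RT-PCR, fluorescent primer extension, HpaI digestion, capillary electrophoresis; bidirectional fit versus DMSO baseline.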

[14] = ATG_PPRE_CIS: Attagene CIS-FACTORIAL HepG2 Assay for human Peroxisome Proliferator-activated Response Element (PPRE) (AID 2282958); settings: HepG2 PPRE cis-element reporter, Attagene transcription factor profiling; actives raise or lower the signal
Method in brief: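 Multiplexed reporter transcription units under cis-regulatory promoters were transfected into HepG2 cells to capture endogenous factor activity. A 24 h incubation preceded RNA isolation and fluorescent RT-PCR fragment analysis.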

[15] = ATG_RORE_CIS: Attagene CIS-FACTORIAL HepG2 Assay for human RAR-related Orphan Receptor Element (RORE) (AID 2282959); settings: HepG2 Attagene cis-factorial RORE reporter, mRNA; actives raise or lower the signal
Method in brief: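 Fluorescence intensity of reporter-specific cDNA fragments, separated by capillary electrophoresis, gives the signal. Source: HepG2 liver cells transiently transfected with cis-element reporters and exposed 24 h; DMSO-normalized bidirectional fit.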

[16] = ATG_Sox_CIS: Attagene CIS-FACTORIAL HepG2 Assay for human SRY-box transcription factor (SOX) (AID 2282960); settings: HepG2 Attagene cis-factorial SOX reporter, mRNA; actives raise or lower the signal
Method in brief: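 After 24 h of chemical treatment, transfected HepG2 reporter cells are lysed for total RNA. Transcript levels come from RT-PCR with labelled primer extension and capillary electrophoresis, analysed bidirectionally versus DMSO.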

[17] = target: Transcription factor Sp1 (Homo sapiens) (UniProt P08047); assay: ATG_Sp1_CIS: Attagene CIS-FACTORIAL HepG2 Assay for human Specificity Protein 1 (Sp1) (AID 2282961); settings: HepG2 Sp1 cis-reporter transcription, actives raise or lower the signal
Method in brief: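 Sp1-driven reporter mRNA, read as capillary electrophoresis fluorescence after RT-PCR, in transiently transfected HepG2 cells dosed for 24 h; signal change in either direction relative to DMSO.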

[18] = ATG_SREBP_CIS: Attagene CIS-FACTORIAL HepG2 Assay for human Sterol Regulatory Element Binding (SREBP) (AID 2282962); settings: HepG2 Attagene cis-factorial SREBP reporter, mRNA; actives raise or lower the signal
Method in brief: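 HepG2 cells transiently transfected with multiplexed cis-element reporter units report endogenous transcription factor activity. After 24 h of chemical exposure, reporter mRNA was quantified by RT-PCR, 6-FAM labelling, HpaI digestion and capillary electrophoresis; bidirectional fits used DMSO as baseline.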

[19] = target: Signal transducer and activator of transcription 3 (Homo sapiens) (UniProt P40763); assay: ATG_STAT3_CIS: Attagene CIS-FACTORIAL HepG2 Assay for human Signal Transducer and Activator of Transcription 3 (STAT3) (AID 2282963); settings: HepG2, Attagene cis-factorial STAT3 reporter transcription; actives raise or lower the signal
Method in brief: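 After a 24 h compound incubation, total RNA from MRTU-transfected HepG2 cells was converted to cDNA and reporter sequences PCR-amplified, labelled and profiled by capillary electrophoresis. Gain and loss of signal were referenced to DMSO.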

[20] = ATG_TA_CIS: Attagene CIS-FACTORIAL HepG2 Assay for human TA Basal Promoter (AID 2282964); settings: HepG2 Attagene CIS-factorial TA basal promoter reporter; actives raise or lower the signal
Method in brief: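 Cis-factorial format in HepG2: reporters report endogenous factors, not chimeric Gal4 fusions. After 24 h treatment, reporter transcripts were measured by RT-PCR-capillary electrophoresis fluorescence, analysed bidirectionally versus DMSO.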

Measured: AC50

Chain of Signal transducer and activator of transcription 3 (Homo sapiens) (P40763 whole entry, looked up): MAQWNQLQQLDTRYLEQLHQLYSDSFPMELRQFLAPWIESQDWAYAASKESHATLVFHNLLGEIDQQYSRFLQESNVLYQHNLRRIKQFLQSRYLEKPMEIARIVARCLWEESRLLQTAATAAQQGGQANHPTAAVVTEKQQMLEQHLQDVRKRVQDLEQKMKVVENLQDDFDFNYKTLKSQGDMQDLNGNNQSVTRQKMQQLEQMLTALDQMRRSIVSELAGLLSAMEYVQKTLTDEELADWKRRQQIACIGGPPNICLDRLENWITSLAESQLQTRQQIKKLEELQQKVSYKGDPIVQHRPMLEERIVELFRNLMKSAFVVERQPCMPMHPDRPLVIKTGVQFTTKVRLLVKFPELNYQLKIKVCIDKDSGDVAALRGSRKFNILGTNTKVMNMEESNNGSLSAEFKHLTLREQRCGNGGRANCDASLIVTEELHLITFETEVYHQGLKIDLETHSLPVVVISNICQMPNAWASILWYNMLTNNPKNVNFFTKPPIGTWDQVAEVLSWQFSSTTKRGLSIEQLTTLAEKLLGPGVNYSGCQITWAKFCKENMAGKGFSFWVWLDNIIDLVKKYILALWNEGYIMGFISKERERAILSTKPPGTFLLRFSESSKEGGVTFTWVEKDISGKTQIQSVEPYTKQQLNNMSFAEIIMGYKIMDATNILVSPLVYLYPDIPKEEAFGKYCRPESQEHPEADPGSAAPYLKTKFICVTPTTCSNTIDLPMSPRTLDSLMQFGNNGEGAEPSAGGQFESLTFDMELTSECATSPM
Chain of Hypoxia-inducible factor 1-alpha (Homo sapiens) (Q16665 whole entry, looked up): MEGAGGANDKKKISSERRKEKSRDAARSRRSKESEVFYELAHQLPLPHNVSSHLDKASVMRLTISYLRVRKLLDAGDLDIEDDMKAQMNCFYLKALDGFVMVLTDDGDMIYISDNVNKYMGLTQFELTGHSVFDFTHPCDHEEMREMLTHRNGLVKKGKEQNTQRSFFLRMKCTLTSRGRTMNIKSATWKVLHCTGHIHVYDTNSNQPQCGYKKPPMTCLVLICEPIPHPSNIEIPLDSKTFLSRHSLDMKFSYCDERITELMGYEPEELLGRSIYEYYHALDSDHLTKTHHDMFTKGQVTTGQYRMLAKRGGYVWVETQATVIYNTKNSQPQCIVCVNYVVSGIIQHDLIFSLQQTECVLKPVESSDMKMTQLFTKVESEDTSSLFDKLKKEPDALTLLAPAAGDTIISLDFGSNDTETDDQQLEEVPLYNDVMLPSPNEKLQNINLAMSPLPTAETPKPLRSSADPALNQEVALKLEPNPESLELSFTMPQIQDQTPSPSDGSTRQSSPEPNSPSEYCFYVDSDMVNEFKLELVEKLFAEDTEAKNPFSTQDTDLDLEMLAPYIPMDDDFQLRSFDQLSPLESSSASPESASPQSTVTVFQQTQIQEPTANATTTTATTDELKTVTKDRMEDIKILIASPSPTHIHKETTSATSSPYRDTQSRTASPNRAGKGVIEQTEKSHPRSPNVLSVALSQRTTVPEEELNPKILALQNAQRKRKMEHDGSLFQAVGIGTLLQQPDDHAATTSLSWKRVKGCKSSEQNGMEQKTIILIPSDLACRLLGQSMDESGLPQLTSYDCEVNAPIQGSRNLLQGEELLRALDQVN
Chain of Hepatocyte nuclear factor 6 (Homo sapiens) (Q9UBC0 whole entry, looked up): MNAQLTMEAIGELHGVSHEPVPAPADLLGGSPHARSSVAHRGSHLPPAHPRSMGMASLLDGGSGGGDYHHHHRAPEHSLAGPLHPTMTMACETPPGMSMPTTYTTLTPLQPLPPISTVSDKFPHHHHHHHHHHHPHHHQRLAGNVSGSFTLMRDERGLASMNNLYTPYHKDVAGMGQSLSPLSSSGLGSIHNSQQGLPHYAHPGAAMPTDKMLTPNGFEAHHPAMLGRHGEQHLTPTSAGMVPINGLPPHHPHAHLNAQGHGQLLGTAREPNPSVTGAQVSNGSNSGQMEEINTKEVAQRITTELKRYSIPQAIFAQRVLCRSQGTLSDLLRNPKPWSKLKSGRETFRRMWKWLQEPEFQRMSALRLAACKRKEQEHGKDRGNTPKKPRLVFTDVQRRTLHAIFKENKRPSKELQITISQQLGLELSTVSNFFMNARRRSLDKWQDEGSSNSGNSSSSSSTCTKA
Chain of Heat shock factor protein 1 (Homo sapiens) (Q00613 whole entry, looked up): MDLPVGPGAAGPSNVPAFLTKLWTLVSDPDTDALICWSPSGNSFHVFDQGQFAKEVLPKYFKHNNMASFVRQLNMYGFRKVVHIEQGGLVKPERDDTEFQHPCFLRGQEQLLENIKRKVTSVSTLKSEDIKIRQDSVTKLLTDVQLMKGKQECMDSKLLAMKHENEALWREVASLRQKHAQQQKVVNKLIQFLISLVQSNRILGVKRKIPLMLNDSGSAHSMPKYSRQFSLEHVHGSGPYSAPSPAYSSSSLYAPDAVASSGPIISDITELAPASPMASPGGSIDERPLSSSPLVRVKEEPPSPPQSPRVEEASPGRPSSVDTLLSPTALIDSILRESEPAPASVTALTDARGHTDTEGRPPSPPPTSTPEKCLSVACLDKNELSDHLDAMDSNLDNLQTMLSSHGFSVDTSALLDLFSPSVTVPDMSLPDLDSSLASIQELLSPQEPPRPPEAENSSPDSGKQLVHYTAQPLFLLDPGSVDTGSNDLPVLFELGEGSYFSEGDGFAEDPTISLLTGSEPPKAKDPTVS
Chain of Bile acid receptor (Homo sapiens) (Q96RI1 whole entry, looked up, the tested form may be a part): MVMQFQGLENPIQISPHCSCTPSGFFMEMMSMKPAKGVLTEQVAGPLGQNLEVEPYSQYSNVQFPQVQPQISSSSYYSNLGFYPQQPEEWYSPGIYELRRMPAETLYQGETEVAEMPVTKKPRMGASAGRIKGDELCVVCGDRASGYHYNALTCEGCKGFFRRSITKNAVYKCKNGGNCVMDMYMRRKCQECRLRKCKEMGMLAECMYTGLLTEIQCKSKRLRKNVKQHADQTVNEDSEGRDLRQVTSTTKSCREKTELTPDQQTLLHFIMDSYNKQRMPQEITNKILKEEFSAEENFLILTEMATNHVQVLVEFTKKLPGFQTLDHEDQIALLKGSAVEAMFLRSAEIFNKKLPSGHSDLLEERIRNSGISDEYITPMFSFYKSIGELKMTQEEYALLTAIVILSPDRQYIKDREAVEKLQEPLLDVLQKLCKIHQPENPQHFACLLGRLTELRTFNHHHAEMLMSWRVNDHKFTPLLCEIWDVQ
Chain of Paired box protein Pax-6 (Homo sapiens) (P26367 whole entry, looked up): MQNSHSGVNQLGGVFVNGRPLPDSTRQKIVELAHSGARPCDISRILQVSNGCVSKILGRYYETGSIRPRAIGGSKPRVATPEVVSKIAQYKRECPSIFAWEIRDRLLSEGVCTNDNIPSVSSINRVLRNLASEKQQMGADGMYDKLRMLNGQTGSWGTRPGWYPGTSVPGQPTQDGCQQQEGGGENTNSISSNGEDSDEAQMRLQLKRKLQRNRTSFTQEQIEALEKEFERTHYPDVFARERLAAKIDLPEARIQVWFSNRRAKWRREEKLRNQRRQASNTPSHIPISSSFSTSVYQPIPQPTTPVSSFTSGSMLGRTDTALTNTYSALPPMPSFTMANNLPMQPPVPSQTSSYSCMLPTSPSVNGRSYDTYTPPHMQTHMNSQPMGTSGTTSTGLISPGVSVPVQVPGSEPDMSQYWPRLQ
Chain of Transcription factor Sp1 (Homo sapiens) (P08047 whole entry, looked up): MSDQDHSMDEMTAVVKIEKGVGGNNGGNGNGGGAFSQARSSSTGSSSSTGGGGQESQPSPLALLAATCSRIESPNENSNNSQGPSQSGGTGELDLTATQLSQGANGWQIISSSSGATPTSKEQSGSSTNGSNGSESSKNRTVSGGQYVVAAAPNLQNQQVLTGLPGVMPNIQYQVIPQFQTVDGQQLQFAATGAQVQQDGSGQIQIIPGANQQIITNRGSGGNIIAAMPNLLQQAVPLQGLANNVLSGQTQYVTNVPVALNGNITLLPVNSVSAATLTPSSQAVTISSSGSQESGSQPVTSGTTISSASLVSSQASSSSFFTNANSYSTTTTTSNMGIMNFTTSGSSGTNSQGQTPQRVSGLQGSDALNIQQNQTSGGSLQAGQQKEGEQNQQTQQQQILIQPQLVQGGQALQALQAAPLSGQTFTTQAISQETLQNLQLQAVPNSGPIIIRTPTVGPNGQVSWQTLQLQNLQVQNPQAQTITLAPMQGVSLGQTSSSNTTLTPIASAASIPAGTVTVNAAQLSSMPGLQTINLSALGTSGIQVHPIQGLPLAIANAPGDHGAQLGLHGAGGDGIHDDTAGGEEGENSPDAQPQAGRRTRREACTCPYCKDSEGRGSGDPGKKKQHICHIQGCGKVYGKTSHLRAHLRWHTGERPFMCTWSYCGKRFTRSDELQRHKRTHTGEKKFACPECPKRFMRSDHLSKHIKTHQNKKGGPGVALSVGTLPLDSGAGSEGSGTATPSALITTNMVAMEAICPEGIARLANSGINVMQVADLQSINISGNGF

CCc1nn(C2CCCCC2)c2cc(C3(C#N)CCC(C(=O)O)CC3)ccc12 (stereo not given)
active: [4] 67.2 µM | [7] 100 µM | [10] 100 µM | [12] 100 µM | [14] 438 nM | [15] 32.4 µM | [18] 65.5 µM | [20] 69.9 µM
inactive: all other assays above

O=C1OC2(c3ccccc31)c1cc(Br)c(O)c(Br)c1Oc1c2cc(Br)c(O)c1Br
active: [11] 52.2 µM | [13] 25.8 µM and 5.86 µM | [15] 74.9 µM and 46.2 µM
inactive: [1] | [2] | [3] | [4] | [5] | [6] | [7] | [8] | [9] | [11] | [12] | [14] | [16] | [17] | [18] | [19] | [20]

O=C(O)Cc1cc(I)c(Oc2cc(I)c(O)c(I)c2)c(I)c1
inactive: [1] | [3] | [4] | [5] | [6] | [7] | [8] | [12] | [13] | [19] | [20]
active: [1] 67 µM | [3] 17.2 µM | [5] 108 µM | [9] 40.5 µM and 44.9 µM | [10] 32.7 µM and 54.7 µM | [11] 113 µM and 17.5 µM | [12] 67 µM | [14] 4.68 µM and 13.3 µM | [15] 53.6 µM and 10.8 µM | [16] 23.4 µM and 18.1 µM | [17] 31.3 µM and 17 µM | [18] 4.05 µM and 5.53 µM | [20] 84.2 µM

CC(C)CCCCCCOC(=O)CCCCC(=O)OCCCCCCC(C)C
active: [13] 100 µM
not listed: [11] | [15]
inactive: all other assays above

C=C(C)C(=O)OCCC(F)(F)C(F)(F)C(F)(F)C(F)(F)C(F)(F)C(F)(F)F
not listed: [10] | [14]
inactive: all other assays above

Source: PubChem BioAssay (EPA / NIEHS)
